Data published in PubChem BioAssay AID1053197 (The Scripps Research Institute Molecular Screening Center, 2014).
Hit rate of the full screen: of about 370,000 compounds, about 2,600 (0.7%) were called active. This is one part of a sample in which actives are shown more often than they occur.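 How the source made its calls: active means inhibition above a cutoff: mean of compounds within the control limits plus 3 SD of those (cut at about 17% in these data); inactive means the rest.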

These molecules were tested against Sialate O-acetylesterase (Homo sapiens) (UniProt Q9HAT2) (assay: blockers of sialate O-acetylesterase activity-probe labeling – biochemical, fluorescence polarization, FP-Rh probe, 1536-well HTS, primary screen (AID 1053197;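 further: 0% = plate median of compound wells and 100% = probe without SIAE protein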)). Settings: SIAE FP-Rh probe binding, at 9.66 µM, active compounds read high.
Sequence of Sialate O-acetylesterase (Homo sapiens) (Q9HAT2 whole entry, looked up): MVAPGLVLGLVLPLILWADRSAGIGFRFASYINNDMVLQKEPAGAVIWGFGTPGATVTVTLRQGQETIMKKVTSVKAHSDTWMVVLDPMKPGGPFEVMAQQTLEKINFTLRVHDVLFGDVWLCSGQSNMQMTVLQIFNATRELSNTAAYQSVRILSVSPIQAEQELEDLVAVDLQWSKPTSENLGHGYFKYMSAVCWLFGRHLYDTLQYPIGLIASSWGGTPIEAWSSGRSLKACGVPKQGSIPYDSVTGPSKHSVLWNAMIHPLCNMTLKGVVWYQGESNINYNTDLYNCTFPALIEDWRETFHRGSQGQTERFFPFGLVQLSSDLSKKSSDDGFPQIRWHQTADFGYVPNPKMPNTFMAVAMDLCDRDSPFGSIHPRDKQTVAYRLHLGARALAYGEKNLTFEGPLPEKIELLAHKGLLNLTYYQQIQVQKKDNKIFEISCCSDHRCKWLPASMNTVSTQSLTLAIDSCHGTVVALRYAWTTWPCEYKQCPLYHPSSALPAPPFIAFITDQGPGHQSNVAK

SMILES	inhibition
CSc1ccc(Oc2cccc3c2S(=O)(=O)N([C@H](C)c2ccccc2)C[C@@H](COCc2ccccc2)O3)cc1C	-4.88% (inactive)
CN(C)[C@H]1CCN(c2cccc3c2S(=O)(=O)N2CC[C@H](C2)O3)C1	-4.89% (inactive)
COC(=O)C1CN(Cc2ccc(F)cc2)CCS(=O)(=O)N1Cc1ccc(Cl)cc1 (centres undefined)	-1.35% (inactive)
COc1ccc2[nH]c3c(C)c4cc[n+](C)cc4c(C)c3c2c1	3.4% (inactive)
COc1ccc(-c2cc(C(=O)NC(C(=O)O)C(C)C)c(C)o2)cc1OC (centres undefined)	-1.04% (inactive)
COc1ccc2[nH]cc(CCN3C(=O)c4ccc(C(=O)O)cc4C3=O)c2c1	11.4% (inactive)
COc1ccccc1N1CCN(c2ccc([N+](=O)[O-])nc2)CC1	3.93% (inactive)
Cc1ccc(C)c(NC(=O)CCS(=O)(=O)c2ccccc2)c1	-0.04% (inactive)
COc1ccc(-c2csc(Nc3ccc(O)cc3)n2)cc1	26.2% (active)
CC(C)=CCc1ccc(O)c(=O)cc1C(C)C	6.87% (inactive)
CCOC(=O)N1CCN(C(=O)C[C@@H]2C(=O)N(CCc3ccc(Cl)cc3)C3=CCCC[C@]32C(=O)OCC)CC1	2.23% (inactive)
CCC(C)[C@@H](C(=O)OC)N(CCc1cn(Cc2ccccc2)nn1)S(=O)(=O)c1ccccc1Br (some centres undefined)	-2.68% (inactive)
CC(CCN1CCC(C(O)(c2ccccc2)c2ccccc2)CC1)Oc1ccc([N+](=O)[O-])cc1Cl (centres undefined)	1.3% (inactive)
COC(=O)c1cc(S(=O)(=O)N2CCN(c3ccccc3C)CC2)cn1C	2.1% (inactive)
CC1CC(C)CN(C/C=C/c2ccccc2[N+](=O)[O-])C1 (centres undefined)	2.91% (inactive)
CCOC(=O)C1=C(c2ccccc2)O/C(=C(/C(=O)OC)C(F)(F)F)S1	36% (active)
Cc1cc2ccccc2n1CCNC(=O)COc1ccc2ccccc2c1	27.9% (active)
Cc1nc2ccc(C(=O)N3CCN(C(=O)C(C)(C)C)CC3)cc2n1C1CCCC1	1.16% (inactive)
Cc1ccc(-c2csc(NCCc3nc4cc(Cl)c(Cl)cc4n3CCOCCO)n2)cc1	1.85% (inactive)
COC(=O)[C@H](C(C)C)N(CCc1cn(Cc2ccccc2)nn1)S(=O)(=O)c1ccc(F)cc1Br	0.91% (inactive)
C=CCN(Cc1ccc2c(c1)OCO2)C(C#CC1CC1)C(C)(C)C (centres undefined)	4.36% (inactive)

SMILES	inhibition
Cc1ccc(-n2c(SCC(=O)Nc3cccc4ccccc34)nnc2-c2ccco2)cc1	-4.95% (inactive)
Cn1c(CC(=O)Nc2ccc(F)cc2)nnc1SCC(=O)NC1CCCCC1	2.38% (inactive)
CC(C)CCNC(=O)C1CCCN(S(=O)(=O)c2ccc(F)cc2)C1 (centres undefined)	23.3% (active)
C[C@@H]1CN([C@@H](C)CO)C(=O)c2cccc(NC(=O)Nc3cccc4ccccc34)c2O[C@H]1CN(C)S(=O)(=O)c1ccccc1F	-1.21% (inactive)
CCCCn1c(N)c(N(CC(C)C)C(=O)CN(C)S(=O)(=O)c2ccc(F)cc2)c(=O)[nH]c1=O	2.93% (inactive)
COc1ccc(C#CCNCc2ccc(OC)cc2OC)cc1	3.3% (inactive)
Nc1ncnc2c1ncn2[C@@H]1O[C@H](C(=O)N2CCCN(Cc3ccccc3F)CC2)[C@@H](O)[C@H]1O	-1.61% (inactive)
CCOC(=O)C(=O)C1C(=O)Nc2ccccc21 (centres undefined)	20.6% (active)
CCCCn1c(=S)[nH]c2cc(S(=O)(=O)N3CCCCC3)ccc21	8.16% (inactive)
O=c1[nH]n(-c2ccc([N+](=O)[O-])cc2)c(=O)c2ccccc12	31.2% (active)
Cc1ccc(C(=O)N(Cc2ccccn2)CC2CCCO2)cc1 (centres undefined)	-2.59% (inactive)
O=C(CSc1nc2sc3c(c2c(=O)n1-c1ccccc1)CCCC3)NN=Cc1ccc(OCc2ccccc2)cc1	8.02% (inactive)
COCCNC(=O)c1cc2c(Br)ccc(Br)c2nc1N	-3.42% (inactive)
COc1cc(/C=N\Nc2nc(-c3cccs3)c(NC(C)=O)s2)ccc1O	18.3% (active)
CCOc1ccc(Cn2c(SCCCCC#N)nc3c2c(=O)n(C)c(=O)n3C)cc1OCC	25.8% (active)
COc1ccc(-n2c(SCC(=O)Nc3ccc4c(c3)OCCO4)nnc2-c2ccc(Cl)cc2)cc1	2.64% (inactive)
O=C(CSc1nc2ccccc2nc1N1CCCCC1)N1CCN(S(=O)(=O)c2cccc([N+](=O)[O-])c2)CC1	1.34% (inactive)
c1ccc(CNCc2ccc(CNCc3ccccc3)cc2)cc1	-0.12% (inactive)
COc1cccc(CNC(=O)CNS(=O)(=O)c2ccc3nc(C)sc3c2)c1OC	2.11% (inactive)
CCCC[C@H]1C2CC(OC(=O)NCc3ccccc3)C(C2)[C@H]2CCCCN21 (some centres undefined)	-0.4% (inactive)
CNS(=O)(=O)c1ccc2c(c1)[nH]c(=S)n2C	18.6% (active)

SMILES	inhibition
CCN(/N=C/c1ccc(N(C)C)cc1)c1nc2ccccc2[nH]1	4.94% (inactive)
Cc1cc2ccccn2c1C(=O)c1cccc(S(=O)(=O)N2CCOCC2)c1	-6.52% (inactive)
c1ccc2[nH]c(-c3nc4ccccc4[nH]3)nc2c1	47.9% (active)
Cc1ccc(C)c(NC(=O)NNC(=O)c2ccc3ccccc3c2O)c1	13.1% (inactive)
CC(C)C(C#CC1CC1)N(Cc1ccc2c(c1)OCO2)C(N)=NC(=O)/C=C/c1cccc(C(F)(F)F)c1 (centres undefined)	-3.05% (inactive)
FC(F)(F)c1cccc(NC(=S)OC2CCC23CCC(c2ccccc2)CC3)c1 (centres undefined)	-8.64% (inactive)
Cc1cc(C)cc(C(=O)NCC(=O)OCC(=O)N2CCCCC2)c1	2% (inactive)
C=CCn1c(SCC(N)=O)nnc1-c1ccccc1OC	-7.56% (inactive)
CCOC(=O)CNC(=O)CSc1ccc2nnc(-c3cccnc3)n2n1	0.77% (inactive)
COc1ccccc1CCC(=O)NNC(=O)c1ccncc1	-7.13% (inactive)
Cc1cc(NS(=O)(=O)c2ccc(NC(=O)CSc3nnc(-c4ccc(C(C)(C)C)cc4)n3Cc3ccco3)cc2)nc(C)n1	-2.29% (inactive)
Cc1cc(C)cc(NC(=S)NCCCN2CCOCC2)c1	-2% (inactive)
O=C(c1cccc(C(F)(F)F)c1)N1CC[C@H]2[C@H](CCCN2Cc2cc(F)cc(F)c2)C1	1.24% (inactive)
CCOC(=O)c1ccccc1N1C(=O)C2Sc3[nH]c(=O)sc3C(/C=C/c3ccccc3)C2C1=O (centres undefined)	15.9% (inactive)
CC(C)=CCCC1(C)C=Cc2c(ccc3c2[nH]c2cc(O)c(C)cc23)O1 (centres undefined)	20.8% (active)
C=C1C(C(C)C)N(C)C2=NC(c3ccccc3)CC(=O)N12 (centres undefined)	6.93% (inactive)
CCN(CC)CCCC(C)n1c2nc(=O)[nH]c(=O)c-2nc2cc(Cl)ccc21 (centres undefined)	29.6% (active)
C=CCN(C(=O)[C@@H](CCCC)[C@@H](O)c1ccc(Cl)cc1)c1ccccc1	-2.75% (inactive)
Cc1c(NS(=O)(=O)c2cccc(C(=O)Nc3ccc(SC(F)F)cc3)c2)c(=O)n(-c2ccccc2)n1C	-14% (inactive)
O=C(COc1ccc(Cl)cc1)NCCSc1ccccc1	0.9% (inactive)
COC(=O)C1CN(CCc2ccccc2)CCS(=O)(=O)N1Cc1cccc(Cl)c1 (centres undefined)	-0.76% (inactive)

SMILES	inhibition
O=[N+]([O-])c1ccc(N2CCN(c3ccc(F)cc3)CC2)cn1	1.56% (inactive)
O=C(CCn1nnc2ccccc2c1=O)N[C@@H](Cc1c[nH]c2ccccc12)C(=O)O	2.35% (inactive)
C=CCN1C(C(=O)OC)CN(Cc2cn(Cc3ccccc3)nn2)CCS1(=O)=O (centres undefined)	5.02% (inactive)
O=C(N/N=C/c1ccc(O)c2ccccc12)c1cccnc1	18.7% (active)
COc1ccc(CCNC(=O)C2CCCN(S(=O)(=O)c3ccc(OC)cc3)C2)cc1 (centres undefined)	-4.52% (inactive)
O=S(=O)(c1ccc(Br)cc1)N1CCC(c2nc3ccccc3[nH]2)CC1	-5.23% (inactive)
Cc1cc(C(=O)NNC(=O)c2cccc(S(=O)(=O)N3CCOCC3)c2)c2ccccc2n1	0.67% (inactive)
S=C(Nc1ccc(Br)cc1Cl)NC1CCN(Cc2ccccc2)CC1	5.25% (inactive)
O=S1(=O)c2ccc(Br)cc2OC[C@H](Cc2ccccc2)N1Cc1cn(Cc2ccccc2)nn1	3.61% (inactive)
C#CCNC(=O)C[C@H]1C[C@@]2(C(=O)OC)C(=C[C@H](C(C)C)O[C@@H]2C2CC2)N(Cc2ccco2)C1=O	4.68% (inactive)
CCn1c(=S)[nH]c2cc(S(=O)(=O)N3CCOCC3)ccc21	-1% (inactive)
COC(=O)C1CN(CC(C)C)CCS(=O)(=O)N1Cc1ccc(F)cc1 (centres undefined)	-0.32% (inactive)
CCOc1ccc(-c2nnc3ccc(SC)nn23)cc1	-1.24% (inactive)
CCOC(=O)/C(N=Nc1cc(C(=O)O)cc(C(=O)O)c1)=C(\O)CCl	21.9% (active)
COC(=O)c1ccccc1SC1CC(=O)N(c2cccc(C)c2)C1=O (centres undefined)	-0.8% (inactive)
CC1CCCN(Cc2nc3c(c(=O)n(C)c(=O)n3C)n2CC(=O)c2ccccc2)C1 (centres undefined)	7.4% (inactive)
CCCCCCCCNS(=O)(=O)/C=C/c1cc(C)ccc1CNC(=O)OC(C)(C)C	-1.33% (inactive)
CCOC(=O)N1CCN(C(=O)CSc2ccc(Cl)cc2)CC1	19% (active)
c1coc(CCNc2ncnc3ccc(-c4ccc5c(c4)OCO5)cc23)c1	-15.4% (inactive)
CCOC(=O)[C@]12CCCC3=C1N(CCC3)C(=O)[C@@H](CC(=O)NCC13CC4CC(CC(C4)C1)C3)C2	-1.2% (inactive)
O=C(NCc1cccs1)C1CCCN(S(=O)(=O)c2ccc([N+](=O)[O-])cc2)C1 (centres undefined)	3.31% (inactive)
